# hcDAF-12 act – H. contortus DAF-12 activation, primary screen | HEK293 hcDAF-12 lit1-tk-luc reporter, luminescence; 0% DMSO, 100% Δ7-dafachronic acid | activation, % at 6.8 µM | 370,000 compounds, 1.4% hits | AID 652067;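 active = activation above the mean of all tested compounds plus 3 SD, cut at about 5.5% in these data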;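 note: 100% = response to 3 µM Δ7-dafachronic acid high control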
# ssDAF12 agonist – activators of S. stercoralis DAF-12 nuclear receptor | HEK293 ssDAF-12/GRIP1 lit1-tk-luc reporter, luminescence; % of 3 µM dafachronic acid response | activation, % at 6.8 µM | 370,000 compounds, 1% hits | AID 652126;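 active = activation above the mean over all tested compounds plus 3 SD, cut at about 0.9% in these data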;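 note: 0% = DMSO-only wells and 100% = 3 µM delta7-dafachronic acid wells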
# DAX1 inh-1 – inhibitors of human orphan nuclear receptor DAX1 (NR0B1); P51843; HEK293 Gal4-DAX1 luciferase reporter, luminescence; inhibition, % at 6.75 µM; 340,000 compounds, 0.99% hits; AID 504766;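 active = inhibition above the mean over all tested compounds plus 3 SD, cut at about 4.2% in these data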;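 note: 0% = DAX1-transfected cells with DMSO and 100% = empty-vector control cells with DMSO; inhibition shows as a rise in luminescence from relieved DAX1 repression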
# Target sequence (P51843 207-470 limits assumed): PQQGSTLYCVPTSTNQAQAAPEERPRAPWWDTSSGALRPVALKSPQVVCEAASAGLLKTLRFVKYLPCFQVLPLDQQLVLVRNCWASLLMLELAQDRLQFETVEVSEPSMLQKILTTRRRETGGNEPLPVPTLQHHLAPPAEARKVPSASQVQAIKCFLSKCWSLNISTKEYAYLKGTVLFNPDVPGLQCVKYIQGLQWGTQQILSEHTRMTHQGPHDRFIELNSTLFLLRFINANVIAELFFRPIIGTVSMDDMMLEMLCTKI
# SMARCA2 activ – SMARCA2 function activation, primary screen; MG213 cells, MMTV-luciferase reporter, dexamethasone, overnight; activation, % at 9.1 µM; 370,000 compounds, 1% hits; AID 652017; in the data active = activation above about 7.8%;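 note: 0% = vehicle wells and 100% = reference activator wells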
# hgDAF12 agonist – agonists of H. glycines DAF-12 nuclear receptor; 370,000 compounds, 1.8% hits; activation, % at 6.8 µM; HEK293 GAL4-hgDAF12 UAS-luciferase reporter, agonist luminescence; normalized to butyrate control; AID 687014;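 active = activation above a cutoff set at the mean of all screened compounds plus 3 SD, cut at about 10% in these data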;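 note: 0% = DMSO wells and 100% = sodium butyrate wells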
# DAX1 inh-2 – DAX1 (NR0B1) inhibition, primary screen | inhibition, % at 6.8 µM | 370,000 compounds, 1.1% hits | HEK293T StAR-luciferase reporter, SF-1/DAX-1 repression relief;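 active = inhibition above the mean over all tested compounds plus 3 SD, cut at about 3.6% in these data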;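 note: 0% = DAX-1 cells with DMSO and 100% = cells lacking DAX-1 with DMSO; higher inhibition means more luminescence from relief of DAX-1 repression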
# Active calls of the source: *; / = not tested or not shown. Sampled rows, rich in hits. Any-hit rate of the full collection: about 4.8%.
SMILES,hcDAF-12 act,ssDAF12 agonist,DAX1 inh-1,SMARCA2 activ,hgDAF12 agonist,DAX1 inh-2
CCN(CC)S(=O)(=O)c1cccc(NC(=O)COc2ccc(Cl)cc2Br)c1,-3.3,0.0,0.0,-4.8,0.3,0.1
CCc1ccc(NC(=O)c2cc(-c3ccc4c(c3)OCO4)on2)cc1,-2.2,-0.6,-0.5,0.3,-1.0,0.1
COc1ccc(C(CC(=O)c2ccc(C)cc2)Sc2ccccc2N)cc1 (centres undefined),5.7*,0.4,0.9,3.9,5.5,2.8
Cc1cc(C(=O)NNC(=O)c2sccc2C)c(C)o1,0.9,-0.1,0.6,1.8,2.9,4.3*
CC(C)NC(=S)NC(=O)c1ccc(Cl)cc1Cl,5.7*,-0.1,-1.0,-4.3,4.1,0.5
Cc1cc2c(cc1C)CN(c1ccccc1)C2,5.2,0.1,3.4,5.7,12.5*,2.2
CCOC(=O)c1sc(NC(=O)CN2C(=O)NC3(CCC(C)CC3)C2=O)c(C(=O)OCC)c1C (centres undefined),-1.4,-0.7,0.0,2.0,-0.6,2.4
CCOc1cc(N2CCOCC2)c(OCC)cc1NC(=O)CN1CCCC(C)C1 (centres undefined),-1.2,-0.8,0.0,-1.1,-3.0,-0.8
O=C(O)c1ccc(-c2nc(-c3ccc(Cl)cc3)cs2)cc1,5.8*,-0.1,4.0,3.7,12.6*,3.5
COc1cc([N+](=O)[O-])ccc1NC(=O)CCN1C(=O)C2C3CCC(C3)C2C1=O (centres undefined),0.5,-1.2,-0.9,-0.6,-1.4,0.5
CC(=O)c1cccc(NC(=O)c2cccc(NC(=O)c3ccco3)c2)c1,-1.0,-1.7,-1.1,-3.6,0.2,-0.8
COc1ccc(NC(=O)CSc2nc3ccccc3c(=O)n2CCNC(C)=O)c(OC)c1,-1.4,-1.7,0.3,-0.2,0.3,0.2
CC(=O)Nc1ccc(NC(=O)CSc2ccc(C)cc2)cc1,-0.7,-1.4,0.5,3.6,1.0,-0.1
Cc1cc(C)nc(CC(N)=O)n1,0.0,-1.5,5.9*,-0.8,0.1,-0.4
Cc1ccc(-c2nc3c4ccccc4ccn3c2Cc2ccccc2)cc1,3.8,0.4,0.1,-5.6,2.3,0.0
COC(=O)c1sccc1OCc1cccc(OC)c1,-0.2,-1.2,0.7,0.9,0.8,-0.8
Cc1cc2c(SCC(=O)Nc3cccc(O)c3)ncnc2s1,6.4*,1.4*,0.0,-2.2,2.4,1.2
CC1CCCCC1NC(=O)COC(=O)C12CC3CC(CC(Cl)(C3)C1)C2 (centres undefined),0.3,-1.9,6.0*,-2.6,1.6,0.0
O=C(Nc1nc(-c2cccs2)cs1)c1ccc([N+](=O)[O-])o1,4.1,2.0*,1.1,-1.3,0.4,-2.5
CSc1nc2ccc(NC(=O)c3cc4ccccc4o3)cc2s1,1.8,-0.1,3.3,6.5,12.0*,2.5
Cc1csc(NC(=O)Cc2coc3cc(C)c(C(C)C)cc23)n1,-4.3,-1.8,-2.6,-0.7,-6.7,-1.1
CCC(OC(=O)C(C)N1C(=O)C(=O)c2ccccc21)C(=O)Nc1ccccc1OC (centres undefined),-2.2,-0.3,0.5,-1.5,-1.7,-0.6
O=C(N/N=C/c1cccc([N+](=O)[O-])c1)c1cc[n+](CCO)cc1,-2.7,-0.8,-1.6,-2.4,0.3,-0.3
COc1ccc2c(c1)CCc1c(C(=O)Nc3ccn(Cc4ccc(C)cc4)n3)noc1-2,0.2,-1.8,-0.6,-0.4,3.2,-0.2
O=C(Nc1cc(C(=O)N2CCCC2)ccc1N1CCCC1)C1CC1,-1.6,-1.8,0.2,-0.8,-2.2,0.1
SMILES,hcDAF-12 act,ssDAF12 agonist,DAX1 inh-1,SMARCA2 activ,hgDAF12 agonist,DAX1 inh-2
COC(=O)c1ccccc1NC(=O)CSc1nncn1C,-1.9,-1.6,1.0,-2.5,1.2,0.1
O=c1c2ccccc2nnn1CSc1nc2ccccc2[nH]1,0.1,-0.8,2.9,13.7*,11.4*,1.6
NC(=O)NN=C(C1CC1)C1CC1,-0.5,-0.8,4.9*,0.7,1.6,-0.3
Cc1ccc(C(=O)c2cc3ccccc3o2)cc1C,4.9,0.6,2.9,0.2,11.1*,2.1
Cc1cc(N2CCCCC2)n2ncc(-c3ccccc3)c2n1,5.1,-0.6,-0.7,-0.3,2.6,2.1
CCOC(=O)c1cc2c(ccn2C)n1CC(=O)N(Cc1ccccc1)c1ccccc1,-2.0,-0.8,-0.4,-0.6,-1.4,-0.5
Cc1cc(NC(=O)c2cccs2)ncc1NC(=O)C(C)(C)C,3.0,1.1*,2.2,1.4,9.6,2.7
Cc1ccc(S(=O)(=O)N(C)CC(=O)N2CCN(Cc3ccccc3)CC2)cc1,0.9,-1.1,5.0*,-2.5,-1.5,-1.1
Cc1ccc(-c2noc(CCCC(=O)NC3CCCCC3)n2)cc1,-2.7,-2.1,0.3,-4.8,-1.3,-1.3
S=c1[nH]nc(-c2cc(-c3ccccc3)n[nH]2)n1/N=C/c1ccccc1,-0.8,-1.3,7.3*,4.3,4.1,1.1
Cc1ccc(NC(=O)Cc2nc(COC(=O)c3c(F)cccc3Cl)cs2)cc1,-0.6,-1.5,-0.5,-2.6,-0.2,-1.4
O=C(COC(=O)c1cccnc1)Nc1cccc2ccccc12,-0.1,0.0,4.5*,-2.2,-0.1,0.0
CCOc1ncccc1C(=O)OCC(=O)c1ccccc1Br,-1.6,1.2*,1.7,0.1,-1.3,0.1
CCC(NC(=O)c1cc(COc2ccc(Cl)cc2OC)on1)c1ccncc1 (centres undefined),0.8,-0.2,0.6,5.2,11.6*,-0.9
C=c1[nH]cc(C(C)c2c(C)n(C)c3ccccc23)/c1=C/C (centres undefined),6.0*,0.5,/,4.6,4.9,-0.2
COc1ccc(OCc2cc(C(=O)NC(C)c3nc(C)cs3)no2)c(Cl)c1 (centres undefined),4.1,-0.1,1.9,0.0,11.9*,0.8
O=[N+]([O-])c1ccc(N/N=C/c2ccccc2)c(F)c1,1.5,-0.8,0.7,3.0,11.8*,-0.3
O=C(Nc1ccc(S(=O)(=O)N2CCCC2)cc1)C1CCN(S(=O)(=O)c2ccc(F)cc2)CC1,-2.1,-1.0,0.6,-2.6,-0.7,-5.8
COc1ccc(C(=O)c2c3ccccc3[n+]([O-])n2CCC(N)=O)cc1,-0.3,-1.1,0.9,3.1,1.6,0.2
COc1cc(C(CC(=O)Nc2ncccc2C)N2Cc3ccccc3C2=O)cc(OC)c1OC (centres undefined),-2.5,-0.6,1.2,-2.1,0.0,-0.1
O=C(O)c1ccccc1-c1ccccc1C(=O)Nc1ccc(-c2nc3cc(Cl)ccc3o2)cc1,2.3,-1.0,-0.7,-0.8,5.5,1.5
O=C(Nc1nncs1)c1cc2c(s1)CCC2,1.8,-0.9,1.4,0.7,12.4*,3.1
O=Cc1ccc2ccc3cccnc3c2n1,2.8,-0.2,-1.2,2.2,1.5,1.0
Cc1cccc(C2=NN(c3ccccc3)[C@@H](C(=O)N3CCOC3=O)[C@@H]2c2ccccc2)c1,0.8,-0.1,0.4,-5.9,0.9,3.7*
O=C(NCCNc1ccc([N+](=O)[O-])cc1)c1ccco1,-1.7,-0.9,4.5*,-1.3,3.2,-0.8

# High-throughput results from PubChem BioAssay.
